ClpP mod: qHTS Assay for Activators of ClpP | ATP-dependent Clp protease proteolytic subunit (Bacillus subtilis (strain 168)), P80244 | purified B. subtilis ClpP, FRET peptide cleavage, 20 min | Potency, µM (series often up to 57.5 µM), inactives show at the top dose activity change, negative = active | actives 1.9% (n = 340,000) | AID 651965, 2013; active means well fitted falling curve with a large enough effect; inconclusive means small, poorly fitted or top-dose-only effect; inactive means no such curve, though single readings can be large or run the other way; further: potency means the concentration at half of the fitted maximal effect; the source files actives as falling curves though it sought activators and does not explain the sign; nearly all actives have a fitted effect of over 65% in size
Target sequence (P80244 whole entry, looked up): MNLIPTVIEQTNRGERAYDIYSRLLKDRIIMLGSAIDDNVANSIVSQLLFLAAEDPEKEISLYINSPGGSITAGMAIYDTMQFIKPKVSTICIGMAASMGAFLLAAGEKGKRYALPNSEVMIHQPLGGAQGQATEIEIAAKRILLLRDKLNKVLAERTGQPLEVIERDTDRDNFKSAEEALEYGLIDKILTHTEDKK
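Buffer: 100 mM Tris/HCl pH8, 100 mM KCl, 0.05% low protease BSA, 2.5% glycerol, 0.01% Tween-20. ClpP 10 microg/mL final; 20 min RT; delta FRET normalized to ADEP and DMSO controls.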
Menin MLL FP FL: qHTS Assay for Inhibitors Targeting the Menin-MLL Interaction in MLL Related Leukemias: Competition With Fluorescein Labeled MLL-derived Peptide; Fluorescence polarization, fluorescein-MLL peptide displacement from menin; 290,000 tested, under 10 active; FP activity change, % at 61.4 µM; active means well fitted curve in the direction sought with a large enough effect in the polarisation, not every such curve was filed as active; inconclusive means small, poorly fitted or top-dose-only effect, or effect the other way, or a change in a side signal; inactive means no such curve, though single readings can be large or run the other way; the % refers to the polarisation; further: % of control where 0% means no effect
Epigenetic derep: Quantitative High-Throughput Screen for Regulators of Epigenetic Control. murine LDR cells, GFP reporter derepression, 30 h. Potency, µM (titrated, usually from 53.9 µM), inactives show at the highest dose GFP activation, actives largely listed as activators. actives 0.2% (n = 280,000). AID 1865, 2009; further: potency means the concentration at half of the fitted maximal effect; % of control where 0% means no effect; nearly all actives have a fitted effect of over 60% in size
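Readout is the number of GFP-expressing murine LDR cells, counted by cytometry following washing. Cells were treated with compound for 30 h at 37 C; the stably integrated CMV-GFP locus is normally silent.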
Menin MLL FP TR: qHTS Assay for Inhibitors Targeting the Menin-MLL Interaction in MLL Related Leukemias: Competition With Texas Red Labeled MLL-derived Mutant Peptide; actives 0.23% (n = 270,000); Potency, µM (doses to about 61.6 µM), for the others: top-dose FP activity change, negative = inhibition, most hits filed as inhibitors; Menin + Texas Red MLL mutant peptide, fluorescence polarization; O00255; active means well fitted inhibition curve with a large enough effect in the polarisation, with a control signal flat, not every such curve was filed as active; inconclusive means small, poorly fitted or top-dose-only effect, or effect the other way, or a change in a side signal; inactive means no such curve, though single readings can be large or run the other way; the % refers to the polarisation; further: potency means the concentration at half of the fitted maximal effect; % of control where 0% means no effect
CXXC DNA block: qHTS Fluorescence Polarization Assay for Inhibitors of MLL CXXC domain - DNA interaction | Histone-lysine N-methyltransferase 2A (Homo sapiens), Q03164 | MLL-CXXC / FITC-HOXA9 DNA fluorescence polarization | Potency, µM (highest dose often 115 µM), without a hit: at the highest dose activity change, negative = inhibition, hits mostly inhibitors | actives 0.037% (n = 290,000) | AID 2662, 2010; active means well fitted inhibition curve with a large enough effect in the polarisation, with a control signal flat, not every such curve was filed as active; inconclusive means small, poorly fitted or top-dose-only effect, or effect the other way, or a change in a side signal; inactive means no such curve, though single readings can be large or run the other way; the % refers to the polarisation; further: potency means the concentration at half of the fitted maximal effect
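Purified MLL-CXXC (added from a 7 uM solution) was preincubated 5 min at ambient with pinned compounds in 50 mM Tris-HCl pH 7.5, 50 mM NaCl, 1 mM DTT, 0.05% BSA. Fluorescein-labeled HOX-A9 DNA (50 nM solution) followed, 30 min, then polarization read.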
PINK1 expr mod: A Quantitative High throughput Screen to Identify Chemical Modulators of PINK1 Expression; PINK1 immunofluorescence, high-content cytometry, 24 h; Potency, µM (titrated, usually from 76.6 µM), without a hit: at the highest dose activation (PINK1 increase), actives largely listed as activators; actives 0.2% (n = 410,000); active means well fitted activation curve with a large enough effect; inconclusive means small, poorly fitted or top-dose-only effect; cell line not stated here; further: potency means the concentration at half of the fitted maximal effect; % of control where 0% means no effect; nearly all actives have a fitted effect of over 65% in size
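Decision-based qHTS: stable cells, 24 h exposure to five compound concentrations, CCCP as control. Fixed cells stained for PINK1 plus nuclear, mitochondrial and cell markers, cytometer read.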
Parental c127i: Parental Cell Counter Screen Assay for Epigenetic Modulators: Hit Validation. mouse c127i parental cells, fluorescent cell count, 30 h. Potency, µM, for inactives: at the highest dose fluorescent cell count, usual class: activators. AID 493065, 2011. shares compounds with Epigenetic derep. actives 20% (n = 60)
HCC4017 tox: HCC4017 Cell Viability Secondary Assay for qHTS Assay for Epigenetic Modulators | shares compounds with Epigenetic derep | HCC4017 NSCLC viability, CellTiter-Glo ATP luminescence, 72 h | Potency, µM (series often up to 46.1 µM), for the others: at the top dose activity change, negative = cytotoxicity, actives largely listed as cytotoxic | actives 30% (n = 45) | AID 493071, 2011
H358 tox: H358 Cell Viability Secondary Assay for qHTS Assay for Epigenetic Modulators: Round 2; shares compounds with Epigenetic derep; H358 NSCLC viability, ATP luminescence, 72 h; Potency, µM (titrated, usually from 46.1 µM), for the others: at the top dose activity change, negative = viability loss, actives largely listed as cytotoxic; actives 30% (n = 45); AID 493074, 2011
Active calls of the source: *. Most compounds without a hit are left out; they make up all but 1.9% or so of the library. Unless noted, the call rests on the fitted dose curve; in most records, active means well fitted curve in the direction sought with a large enough effect; inconclusive means small, poorly fitted or top-dose-only effect, or another doubt; inactive means no such curve, though single readings can be large; an effect the other way counts as inactive or inconclusive.

Results for N#Cc1sc2nc(-c3ccccc3)cc(C(F)(F)F)c2c1N ?
ClpP mod: 2%; Menin MLL FP FL: 4; Epigenetic derep: inconclusive; Menin MLL FP TR: 18%; CXXC DNA block: 6%; PINK1 expr mod: 11µM*; Parental c127i: 16µM*

How did CCn1c(-c2ccccc2F)nc2cc(NC(C)=O)cc(C(=O)NC(c3ccccn3)C(F)(F)F)c21 (stereo unspecified) do in these assays?
PINK1 expr mod: 1%

How did O=C1CN(c2nc(-c3ccccc3)c3cc(Cl)ccc3n2)c2ccccc2N1 do in these assays?
ClpP mod: -4%; Menin MLL FP FL: 9; Epigenetic derep: inconclusive; Menin MLL FP TR: 4%; CXXC DNA block: 21%; PINK1 expr mod: inconclusive; Parental c127i: 14%; HCC4017 tox: -26%; H358 tox: inconclusive

How did CCN(CC)CCCNC(=O)CSc1c2c(nc3cc(Cl)ccc13)CCCC2 do in these assays?
ClpP mod: 0%; Menin MLL FP FL: 1; Epigenetic derep: inconclusive; Menin MLL FP TR: 7%; CXXC DNA block: 19%; PINK1 expr mod: 5%; Parental c127i: 5%; HCC4017 tox: inconclusive; H358 tox: 28µM*

How did Cc1ccc(N(CCC#N)C(=O)CSc2nc3ccccc3c(=O)[nH]2)cc1 do in these assays?
ClpP mod: -2%; PINK1 expr mod: 0%

How did COc1ccc(CCNC(=O)COc2ccc(-c3ccc(C#N)cc3)cc2)cc1 do in these assays?
ClpP mod: inconclusive; Menin MLL FP FL: 2; Epigenetic derep: 0%; Menin MLL FP TR: -9%; CXXC DNA block: 5%; PINK1 expr mod: 6%

How did CCc1nnc(NC(=O)c2cccc(C(=O)Nc3nnc(CC)s3)n2)s1 do in these assays?
ClpP mod: 2%; Menin MLL FP FL: 0; Epigenetic derep: 2.5µM*; Menin MLL FP TR: -6%; CXXC DNA block: 21%; PINK1 expr mod: -2%; Parental c127i: 6%; HCC4017 tox: 0.5µM*; H358 tox: 0.56µM*

Results for COc1ccc(OC)c(Nc2nc3nonc3nc2N2CCCC(C)C2)c1 (stereo unspecified) ?
Menin MLL FP FL: 3; Epigenetic derep: inconclusive; Menin MLL FP TR: -3%; CXXC DNA block: 4%; PINK1 expr mod: inconclusive; Parental c127i: 14µM*

Results for CCOC(=O)C1CCCN(CC(=O)Nc2c(C(=O)OC)[nH]c3ccc(Br)cc23)C1 (stereo unspecified) ?
ClpP mod: -7%; Menin MLL FP FL: 2; Epigenetic derep: -1%; Menin MLL FP TR: 18%; CXXC DNA block: -18%; PINK1 expr mod: 0%

Results for Oc1ccc(Br)cc1C=Nc1ccc2c3c(cccc13)CC2 ?
ClpP mod: 32µM*; Menin MLL FP FL: inconclusive; Epigenetic derep: 3.5µM*; Menin MLL FP TR: inconclusive; CXXC DNA block: -5%; PINK1 expr mod: 6%; Parental c127i: 2%; HCC4017 tox: -11%; H358 tox: inconclusive

Results for O=c1c2ccccc2nc(COc2ccccc2)n1/N=C/c1c[nH]c2ccccc12 ?
ClpP mod: 59%; Menin MLL FP FL: 1; Epigenetic derep: 10µM*; Menin MLL FP TR: inconclusive; CXXC DNA block: 3%; PINK1 expr mod: inconclusive; Parental c127i: 5%; HCC4017 tox: inconclusive; H358 tox: -27%

Results for COc1cc(C(=O)O[C@@H]2CC3CC[C@]2(C)C3(C)C)ccc1O ?
Menin MLL FP FL: 1; Menin MLL FP TR: -15%

Results for COCC(=O)Nc1cc(C(=O)N2CCC(c3ccccc3)CC2)cc2nc(-c3ccccc3)n(C)c12 ?
PINK1 expr mod: 5%

Results for Cc1ccc(/C=[N+](\[O-])c2ccc(N(C)C)cc2)c2nsnc12 ?
Menin MLL FP FL: inconclusive; Epigenetic derep: inconclusive; Menin MLL FP TR: inconclusive; CXXC DNA block: -3%; PINK1 expr mod: -2%; Parental c127i: 18%; HCC4017 tox: 14µM*; H358 tox: 28µM*

Results for CCN(CC)Cc1nc2c(c(=O)[nH]1)C(CC)(CC)Cc1ccccc1-2 ?
ClpP mod: -2%; Menin MLL FP FL: -3; Menin MLL FP TR: inconclusive; CXXC DNA block: -4%; PINK1 expr mod: inconclusive

Results for CN1C(=S)SC(N(O)C(=O)Nc2ccccc2)C1(C)C (stereo unspecified) ?
ClpP mod: 0%; Menin MLL FP FL: 0; Epigenetic derep: -1%; Menin MLL FP TR: 1%; CXXC DNA block: 3%; PINK1 expr mod: 0%

How did COc1nc(Nc2nc3ccccc3c(=O)[nH]2)nc2ccc(C)cc12 do in these assays?
ClpP mod: 2%; Menin MLL FP FL: 0; Epigenetic derep: inconclusive; CXXC DNA block: 36%; PINK1 expr mod: 9%; Parental c127i: 5%; HCC4017 tox: 2.8µM*; H358 tox: 3.1µM*

How did O=C(O)CCCCCN1C(=O)/C(=C\c2ccc(-c3ccc(Cl)cc3)o2)SC1=S do in these assays?
Menin MLL FP FL: inconclusive; Epigenetic derep: 3.5µM*; CXXC DNA block: 70%; PINK1 expr mod: 3%; Parental c127i: 7.9µM*

What do the screens show for `CCc1cccc(CC)c1NC(=O)C1CC(=O)N(c2ccc3c(c2)OCCO3)C1` (stereo unspecified)?
ClpP mod: 0%; Menin MLL FP FL: 0; Epigenetic derep: -1%; Menin MLL FP TR: -2%; CXXC DNA block: 2%; PINK1 expr mod: -1%

What do the screens show for `CCN1C(=NCc2cccc(Cl)c2)N[C@@H](c2cccc(C(F)(F)F)c2)C(C(=O)OC)=C1C`?
ClpP mod: -3%; PINK1 expr mod: 0%
